The nature of assay [1]: resazurin metabolic signal in HepG2 cells – cell-based, resazurin fluorescence, 24 h, PK04 Diversity Set, profiling panel (AID 1172). Note: test concentration not given here. The note with it: HepG2 viability, higher = more signal.
Assay [2] is described as follows: budding yeast growth changes without added modifier – OD600, strain BY4716, 24 h, basal condition, primary screen (AID 1173). The note with it: S. cerevisiae BY4716 growth, OD600, 24 h; higher = more signal, called active from +8 up or from −8 down.
Assay [3] can be described thus: viability profiling in MM1S myeloma cells – cell-based, resazurin fluorescence, basal, 24 h, PK04 Diversity Set, profiling panel (AID 1174).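 Note: MM1S multiple myeloma cell line; test concentration not given here.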 The settings on record: higher = more signal, called active from +8 up or from −8 down. In general terms: Alamar Blue is a resazurin reagent that responds to reducing activity.
Assay [4] concerns the target Dihydroorotate dehydrogenase (quinone), mitochondrial (Plasmodium falciparum (isolate 3D7)) (UniProt Q08210). Nature of the assay: inhibition of P. falciparum DHODH – biochemical, C-terminal His tag, absorbance 600 nm, primary screen (AID 1175).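 Note: recombinant parasite enzyme with a five histidine tag at its C terminus; test concentration not given here.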 The note with it: PfDHODH enzyme, DCIP absorbance 600 nm; higher = more signal, called active from +8 up or from −8 down.
Assay [5] can be described thus: inhibition of PAO1 biofilm formation – strain PAO1, LB-PBS medium, absorbance 600 nm, primary screen (AID 1176). Note: test concentration not given here. The note with it: P. aeruginosa PAO1 growth/biofilm, A600, 12 h; higher = more signal.
A short description of assay [6]: growth modulation of vineyard yeast isolate – strain RM11-1a, OD600, basal, 24 h, primary screen (AID 1177).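 Note: cultures grown under basal conditions with no added stressor; test concentration not given here.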 The note with it: S. cerevisiae RM11-1a growth, OD600, 24 h; higher = more signal, called active from +8 up or from −8 down.
Assay [7] can be described thus: growth of efflux-deficient E. coli DRC39 – strain DRC39, OD650, 24 h, E. coli filamentation inducers, primary screen (AID 1178).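 Note: growth measured as culture turbidity by optical density at 650 nm; test concentration not given here.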 The settings on record: E. coli DRC39 acrAB, higher = more signal, called active from +8 up or from −8 down.
A short description of assay [8]: growth of efflux-deficient E. coli DRC39 – strain DRC39, OD650, 48 h, E. coli filamentation inducers, primary screen (AID 1179).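 Note: screen aims at cell division blockers that make cells filament.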 The note with it: E. coli DRC39 delta-acrAB growth, higher = more signal, called active from +8 up or from −8 down.
Assay [9] in a line: viability profiling in RPMI8226 myeloma cells – cell-based, resazurin fluorescence, basal, 24 h, PK04 Diversity Set, profiling panel (AID 1180).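 Note: RPMI8826 multiple myeloma cell line at 5000 cells per well; test concentration not given here.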 The note with it: higher = more signal.
The target of assay [10] is E3 ubiquitin-protein ligase XIAP (Homo sapiens) (UniProt P98170). Nature of the assay: small molecules binding XIAP protein – biophysical, small-molecule microarray, fluorescence 635 nm, primary screen (AID 1181).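 Note: score merges 667 nm emission and signal to noise over triplicate slides.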 The settings on record: higher = more signal.
Sequence of E3 ubiquitin-protein ligase XIAP (Homo sapiens) (P98170 whole entry, looked up): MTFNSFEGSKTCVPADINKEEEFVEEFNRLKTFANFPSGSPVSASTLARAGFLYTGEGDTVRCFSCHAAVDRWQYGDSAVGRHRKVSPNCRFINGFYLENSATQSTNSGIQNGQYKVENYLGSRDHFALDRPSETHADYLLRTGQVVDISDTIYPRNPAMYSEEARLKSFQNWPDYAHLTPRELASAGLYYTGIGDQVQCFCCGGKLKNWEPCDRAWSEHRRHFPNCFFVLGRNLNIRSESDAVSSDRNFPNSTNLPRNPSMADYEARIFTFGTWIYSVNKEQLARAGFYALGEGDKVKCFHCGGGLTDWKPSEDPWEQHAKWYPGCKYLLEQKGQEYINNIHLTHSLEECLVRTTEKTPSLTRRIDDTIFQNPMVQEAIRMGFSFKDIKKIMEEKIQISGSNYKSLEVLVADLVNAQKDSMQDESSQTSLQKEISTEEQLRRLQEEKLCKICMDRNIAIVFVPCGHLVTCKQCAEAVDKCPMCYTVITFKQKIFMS

Activity calls are given as the source filed them. Unless noted, the rule behind the calls is not given here.

Sequence of Dihydroorotate dehydrogenase (quinone), mitochondrial (Plasmodium falciparum (isolate 3D7)) (Q08210 whole entry, looked up): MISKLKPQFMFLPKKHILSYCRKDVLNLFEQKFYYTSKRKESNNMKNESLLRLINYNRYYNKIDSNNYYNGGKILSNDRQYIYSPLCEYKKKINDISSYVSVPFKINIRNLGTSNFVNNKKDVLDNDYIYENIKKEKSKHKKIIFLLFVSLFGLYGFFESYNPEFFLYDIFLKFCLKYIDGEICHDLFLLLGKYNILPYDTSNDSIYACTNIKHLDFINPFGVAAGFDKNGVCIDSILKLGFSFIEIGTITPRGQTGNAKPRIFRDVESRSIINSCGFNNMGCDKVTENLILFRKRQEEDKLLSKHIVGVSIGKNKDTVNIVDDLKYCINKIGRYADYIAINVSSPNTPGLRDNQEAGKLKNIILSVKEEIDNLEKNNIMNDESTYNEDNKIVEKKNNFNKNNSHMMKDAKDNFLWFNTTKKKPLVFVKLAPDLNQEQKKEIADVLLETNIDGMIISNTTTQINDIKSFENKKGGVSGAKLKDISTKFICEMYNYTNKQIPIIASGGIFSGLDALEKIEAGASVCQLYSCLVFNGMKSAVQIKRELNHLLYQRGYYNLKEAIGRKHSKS

For the compound `CC(C)C(=C=CC[C@H](O)c1ccc(OCCO)cc1)CCO`, the z-score was 0.933 in assay [1]; -1.87 (inactive) in assay [2]; -0.69 (inactive) in assay [3]; 0.825 (inactive) in assay [5]; -0.269 (inactive) in [6]; -0.732 (inactive) in assay [7]. The z-score in assay [8] was -0.794 (inactive); in assay [9], -0.0148. Also, the composite z-score was -0.324 (inactive) in assay [4] and 0.223 in assay [10].

`CO[C@H]1O[C@H](CO)[C@@H](OC(=O)Nc2ccc(Oc3ccccc3)cc2)[C@H](OC(=O)Nc2ccc3c(c2)OCO3)[C@H]1OC(=O)Nc1ccc2c(c1)OCO2`: the z-score in assay [1] was -0.692; in assay [2], 0.759 (inactive); in [3] it was 0.0487 (inactive); in assay [5], 2.07 (inactive); in [6], 1.11 (inactive); in [7] it was 1.65 (inactive). The z-score is 0.0431 (inactive) in assay [8] and 0.404 in [9]. For the same compound, the composite z-score in [4] was -0.227 (inactive); in assay [10], -0.0795.

Take `CCOC(=O)C1=C[C@@H](C(C)(C)C)N(S(=O)(=O)c2ccc(C)cc2)[C@H]1c1ccc(F)cc1`: the z-score in assay [1] was -0.457; in assay [2] it was 2.32 (inactive); in assay [3], -0.544 (inactive); in [5], -0.116 (inactive); in assay [6] it was 1.78 (inactive); in assay [7], -0.731 (inactive). For the same compound, the z-score in [8] is -0.791 (inactive); in [9] it was -2.36. For the same compound, the composite z-score was 0.412 (inactive) in assay [4] and -0.02 in assay [10].

In the case of `COCCOC(=O)N1C(=O)[C@@]2(c3cc(C#CCCO)ccc31)[C@H](C(N)=O)[C@H]1C(=O)O[C@H](c3ccccc3)[C@H](c3ccccc3)N1[C@@H]2c1ccc(O)cc1`, the z-score was -0.256 in assay [1]; -0.089 (inactive) in assay [2]; 0.0773 (inactive) in assay [3]; 0.181 (inactive) in assay [5]; -0.204 (inactive) in [6]; 0.125 (inactive) in assay [7]. Further, the values for the z-score in [8] and in assay [9] were -0.176 (inactive) and -0.104, respectively. For the same compound, the composite z-score in assay [4] was -0.176 (inactive); in assay [10], 0.142.

Regarding `NC(=O)[C@@H]1[C@H]2C(=O)O[C@H](c3ccccc3)[C@H](c3ccccc3)N2[C@H](c2ccc(O)cc2)[C@@]12C(=O)Nc1ccccc12`, the z-score in assay [1] is 0.363; in assay [2], -1.39 (inactive); in [3] it was 0.307 (inactive); in assay [5], 0.449 (inactive); in [6], -0.665 (inactive); in assay [7], 0.385 (inactive). Moreover, the results for the z-score in assay [8] and in assay [9] were -0.766 (inactive) and -0.224, respectively. Further, the composite z-score in [4] was -0.565 (inactive); in [10] it was 0.0073.

Consider `COCCOC(=O)N1C(=O)[C@@]2(c3cc(C#Cc4ccc(OC)cc4)ccc31)[C@H](c1ccc(OCCO)cc1)N1[C@H](c3ccccc3)[C@H](c3ccccc3)OC(=O)[C@H]1[C@@H]2C(=O)N1CCN(c2ncccn2)CC1`, for which the z-score is -0.107 in [1]; 3.4 (inactive) in assay [2]; 0.202 (inactive) in [3]; 1.9 (inactive) in assay [5]; 3.43 (inactive) in assay [6]; 0.129 (inactive) in assay [7]. In addition, the z-score in [8] is -0.312 (inactive); in assay [9], 0.55. Further, the composite z-score was -1.76 (inactive) in [4] and 0.0623 in assay [10].

For `C=C(CC1([C@@H](NP(=O)(c2ccccc2)c2ccccc2)[C@H]2C[C@@H]2CCCC)CC1)c1ccccc1`, the z-score in [1] is 2.02; in [2], 1.06 (inactive); in [3] it was 1.07 (inactive); in assay [5] it was 0.812 (inactive); in assay [6], 0.753 (inactive); in assay [7], -0.167 (inactive). Moreover, the z-score in assay [8] was -0.821 (inactive); in [9] it was 3.34. The composite z-score in assay [4] was -0.424 (inactive); in assay [10], -0.167.

Take `CNS(=O)(=O)c1ccc(C)cc1`: the z-score in assay [1] was 0.925; in assay [2] it was -1.13 (inactive); in [3], 0.68 (inactive); in assay [5], 0.426 (inactive); in [6], -1.4 (inactive); in assay [7], 0.738 (inactive). For the same compound, the z-score in [8] was 0.774 (inactive); in assay [9] it was -0.149. For the same compound, the composite z-score was -1.05 (inactive) in assay [4] and -0.328 in assay [10].

Take `CC(C)C(O)C1C=CC2C(=O)NC(=O)C2N1Nc1ccc(Cl)cc1Cl` (stereo not given): the z-score in assay [1] is -1.29; in assay [2], -9.69 (active); in assay [3] it was -1.59 (inactive); in [5], 0.751 (inactive); in assay [6], 1.05 (inactive); in [7], -0.456 (inactive). In addition, the results for the z-score in assay [8] and in assay [9] were -0.527 (inactive) and -1.93, respectively. In addition, the composite z-score in assay [4] is 0.0813 (inactive); in [10] it was -0.02.

`COc1ccc(C(O)C2C=CC3C(=O)N(Cc4ccccc4)C(=O)C3N2n2cnnc2)cc1OCc1ccccc1` (stereo not given): the z-score was -0.299 in assay [1]; 0.278 (inactive) in assay [2]; 0.708 (inactive) in assay [3]; 1.13 (inactive) in [5]; -0.271 (inactive) in assay [6]; 1.31 (inactive) in assay [7]. The z-score in assay [8] was -0.48 (inactive); in assay [9], 0.329. Besides, the composite z-score is -0.265 (inactive) in assay [4] and 0.035 in assay [10].

On to `NCCCCCNC(=O)[C@@H]1C[C@@H]2C(=O)N[C@@H](Cc3ccccc3)C(=O)N2[C@@H]1c1ccc(O)cc1`, for which the z-score in assay [1] was -1.74; in assay [2], -0.576 (inactive); in [3] it was -0.0591 (inactive); in assay [5], 1.07 (inactive); in assay [6], -0.56 (inactive); in assay [7], -0.598 (inactive). Further, the z-score in assay [8] was -0.384 (inactive); in [9] it was 0.15. Further, the composite z-score was -0.0741 (inactive) in [4] and 0.013 in assay [10].
